Assay outcomes as filed in PubChem BioAssay.
Vif-APOBEC3F blk = qHTS for Inhibitors of Vif-A3F Interactions: qHTS; AID 602313, 2012; Potency, µM (highest dose often 46.1 µM), inactives show at the top dose activity, negative = active; HeLa A3F-eYFP + Vif (tagged APOBEC3F with the HIV-1 protein that degrades it), YFP fluorescence increase; 0.2% of 390,000 active; note: % of control where 0% means no effect; nearly all actives have a fitted effect of over 65% in size
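Fluorescence increase (Ex 488/Em 500-530) after overnight compound treatment at 37 deg C flags inhibition of Vif-driven A3F-eYFP loss in stable HeLa A3F-eYFP/Vif cells seeded overnight beforehand.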
PINK1 expr mod = A Quantitative High throughput Screen to Identify Chemical Modulators of PINK1 Expression; PINK1 immunofluorescence, high-content cytometry, 24 h; Potency, µM (highest dose often 76.6 µM), for the others: top-dose activation (PINK1 increase), hits mostly activators; 0.2% of 410,000 active; AID 624263, 2012; active = well fitted activation curve with a large enough effect; inconclusive = small, poorly fitted or top-dose-only effect; cell line not stated here; note: % of control where 0% means no effect; nearly all actives have a fitted effect of over 65% in size
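PINK1 protein, normally rapidly degraded, was detected by immunofluorescence after 24 hour compound treatment of a stable cell line. Titration data (5 concentrations) came from laser-scanning cytometry, with CCCP-treated wells as controls.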
FUS yeast rescue = qHTS for Suppressors of FUS Proteinopathy: Primary screen using FUS-linked yeast assay; 0.24% of 390,000 active; Potency, µM (top dose mostly 76.6 µM), usual class: activators; AID 1347120, 2019; S. cerevisiae FUS-expressing, growth rescue, OD600, 24 h;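 note: plate controls were DMSO vehicle for no effect and reference control for full effect; nearly all actives have a fitted effect of over 55% in size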
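FUS-expressing yeast, raffinose-pregrown, induced in 2% galactose minimal medium at OD 0.005; compounds in a dilution series, 24hr at 30C. Growth restoration read as absorbance at 600 nm. CP55940 positive control, DMSO negative.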
Abeta yeast res = qHTS for compounds that reverse cellular toxicity of Amyloid beta (A-beta) peptide in yeast: Primary Screen | Potency, µM (titrated, usually from 46.1 µM), hits mostly activators | yeast expressing A-beta42, growth rescue, OD600, 48 h; response scale: 0% DMSO, 100% iron-clioquinol control | 0.063% of 410,000 active; note: nearly all actives have a fitted effect of over 55% in size
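Growth rescue measured by 600 nm absorbance after 48 h yeast culture at 30 C with compound. Values normalized between DMSO and an equimolar ferric chloride plus clioquinol control.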
Glioma ERSR ind = qHTS for Inducers of the Endoplasmic Reticulum Stress Response (ERSR) in Human Glioma: qHTS. U87-MG GRP78 promoter luciferase reporter, 16 h. Potency, µM, for the others: at the highest dose activation, hits mostly activators. 0.02% of 420,000 active. AID 602332, 2012; note: series mostly up to about 76 µM; % of control where 0% means no effect; nearly all actives have a fitted effect of over 35% in size
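ERSR induction read as luciferase luminescence (Bright-Glo, 10 min at room temperature) in stably transfected human U87-MG glioma cells exposed to compounds for 16 h, using GRP78 as sensor.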
Vif-A3G inh = qHTS for Inhibitors of Vif-A3G Interactions: qHTS | DNA dC->dU-editing enzyme APOBEC-3G (Homo sapiens), Q9HC16 | HeLa A3G-eYFP + Vif (tagged APOBEC3G with the HIV-1 protein that degrades it), YFP fluorescence, overnight | Potency, µM (highest dose often 46.1 µM), without a hit: at the top dose activity, negative = active, actives largely listed as inhibitors | 0.076% of 410,000 active; note: % is set by controls: 0 for no effect and ±100 for the full control effect; nearly all actives have a fitted effect of over 60% in size
Target sequence (Q9HC16 whole entry, looked up): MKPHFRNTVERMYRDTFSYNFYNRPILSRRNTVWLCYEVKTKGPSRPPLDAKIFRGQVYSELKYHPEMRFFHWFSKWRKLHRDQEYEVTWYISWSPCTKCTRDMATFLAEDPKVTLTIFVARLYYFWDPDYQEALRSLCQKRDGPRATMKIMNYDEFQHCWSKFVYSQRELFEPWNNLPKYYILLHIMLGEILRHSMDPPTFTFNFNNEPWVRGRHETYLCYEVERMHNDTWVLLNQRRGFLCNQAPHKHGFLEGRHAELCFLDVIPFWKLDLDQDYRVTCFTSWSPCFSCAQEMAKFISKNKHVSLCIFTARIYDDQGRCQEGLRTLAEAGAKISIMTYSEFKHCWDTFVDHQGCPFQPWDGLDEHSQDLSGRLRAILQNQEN
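HeLa cells stably expressing Vif and C-terminally eYFP-tagged A3G, seeded overnight at 37 deg C, then exposed to compound by pintool overnight at 37 deg C. Rise in yellow fluorescence (Ex 488/Em 500-530, Acumen) marks blocked Vif-driven A3G degradation.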
The depositor's hits bear a star; i = inactive; ? = inconclusive; · = not tested or not shown; [ ] = another dose, or the depositor's remark. Rows were chosen to be rich in hits. Some 0.69% of all compounds tested hit in one or more screens of this group. Unless noted, calls come from the whole dose curve; as a rule, active = well fitted curve in the direction sought with a large enough effect; inconclusive = small, poorly fitted or top-dose-only effect, or another doubt; inactive = no such curve, though single readings can be large; an effect the other way counts as inactive or inconclusive. Potency is the fitted concentration of half-maximal effect.

SMILES	Vif-APOBEC3F blk	PINK1 expr mod	FUS yeast rescue	Abeta yeast res	Glioma ERSR ind	Vif-A3G inh
CCc1cc(=O)n2c([nH]c3ccccc32)c1C#N	4%	-1%	i	i	-1%	-2%
COC(=O)C1CCN(Cc2ccc3c(c2)CN(C(=O)c2cc4cc(F)ccc4[nH]2)CCO3)CC1	·	0%	·	·	-1%	·
COc1ccc(N/C=C/c2nc(SC)nnc2C)cc1	22µM*	4%	i	i	-4%	-18%
Cc1ccccc1-c1cc2c(c(OC3CCOC3)c1)OCCN(C(=O)Cn1cccn1)C2 (stereo not given)	·	0%	·	·	2%	·
Cc1cccc(C)c1Nc1sc(C(=O)c2ccccc2)c(N)c1C(=O)Nc1ccc(F)cc1	-20%	45µM*	?	i	?	-6%
Cc1ccc([N+](=O)[O-])cc1N=Nc1c(-c2ccc([N+](=O)[O-])cc2)[nH]n(C(N)=S)c1=O	5%	2.8µM*	i	i	-7%	4%
Cc1cc(C)n(C(=O)/C(C#N)=N/Nc2cc(Cl)cc(Cl)c2)n1	-5%	25µM*	i	i	-5%	1%
O=C(c1cc(-c2ccncc2)nc2ccccc12)N1CCN(c2ccccc2O)CC1	2%	4%	18µM*	i	-6%	-12%
C[n+]1ccc(/C=C/c2c[nH]c3ccc(F)cc23)cc1	10µM*	16µM*	i	i	-2%	8.9µM*
COCCC(=O)NCC1Cc2cc(Cl)cc(-c3ccc4[nH]ccc4c3)c2O1 (stereo not given)	·	2%	·	·	3%	·
CCCCc1ccc(NC(=S)N2CCCC2)cc1	-3%	6%	i	11µM*	19%	0%
CC1=C/C(=C\C=C(C#N)C#N)N(C)c2ccccc21	?	?	i	i	-4%	1.8µM*
O=C(C[C@H]1C/C=C\C[C@H](NC(=O)OCC2c3ccccc3-c3ccccc32)C(=O)O[C@H](c2ccccc2)CNC1=O)N[C@H](CO)Cc1ccccc1	-13%	5%	?	i	28µM*	-13%
NC(=O)[C@H]1CC2(CC(c3cccc(NC(=O)[C@H]4CCC(=O)N4)c3)=NO2)CN1C(=O)CC(c1ccccc1)c1ccccc1 (stereo not given in full)	1%	0%	?	i	-2%	3%
CC(C)Cn1cc(C(=O)N2CCN(c3cccc(Cl)c3)CC2)c2c3ccccc3n(C)c2c1=O	3%	-1%	35µM*	i	-2%	1%
CC(C)C[C@H](NC(=O)c1nc[nH]c1C(=O)NC(c1ccccc1)c1ccccc1)C(=O)OC(C)(C)C	-4%	11%	14µM*	i	-3%	-14%
CC(=O)Nc1sc2c(c1-c1nc3ccccc3s1)CCN(C(C)C)C2	11µM*	-2%	i	i	-7%	11µM*
Cc1cccc(C(=O)NC(=S)NNC(=O)c2ccccc2Cl)c1	-7%	7%	·	?	?	-2%
CC(C)c1c(C(=O)NCc2ccncc2)cnn1-c1nccc(-c2cccs2)n1	·	-1%	·	·	-2%	·
Cn1c(SCc2ccccc2)nnc1C1CCCN(Cc2cccc3ncccc23)C1 (stereo not given)	·	0%	·	·	-4%	·
CC1=C(C(=O)N(C(C)C)C(C)C)CC(CC(=O)NCc2cccc3ccccc23)C(=O)N1Cc1ccccc1 (stereo not given)	·	1%	i	i	-4%	-4%
CCOc1cc(/C=N\Nc2ccc([N+](=O)[O-])cc2)ccc1OCC(=O)Nc1ccc(C)c(C)c1	·	?	i	i	-5%	?
